Tests used:
Assay in all cases: DAPPL (digital affinity profiling via proximity ligation, sequencing); 10 mM Tris-HCl pH 7.5, 50 mM NaCl, 1 mM DTT, 4% glycerol, room temperature, 30 min; GST-TFs on glutathione beads, 16-mer random dsDNA library, 0.1% formaldehyde crosslink after washing; high values mean tight binding
[1] = molecular target: T1, FLI1 (Homo sapiens, UniProt Q01543 1-452); conditions: protein: recombinant; tags: N-terminal GST; dsDNA, one strand shown
T1 sequence: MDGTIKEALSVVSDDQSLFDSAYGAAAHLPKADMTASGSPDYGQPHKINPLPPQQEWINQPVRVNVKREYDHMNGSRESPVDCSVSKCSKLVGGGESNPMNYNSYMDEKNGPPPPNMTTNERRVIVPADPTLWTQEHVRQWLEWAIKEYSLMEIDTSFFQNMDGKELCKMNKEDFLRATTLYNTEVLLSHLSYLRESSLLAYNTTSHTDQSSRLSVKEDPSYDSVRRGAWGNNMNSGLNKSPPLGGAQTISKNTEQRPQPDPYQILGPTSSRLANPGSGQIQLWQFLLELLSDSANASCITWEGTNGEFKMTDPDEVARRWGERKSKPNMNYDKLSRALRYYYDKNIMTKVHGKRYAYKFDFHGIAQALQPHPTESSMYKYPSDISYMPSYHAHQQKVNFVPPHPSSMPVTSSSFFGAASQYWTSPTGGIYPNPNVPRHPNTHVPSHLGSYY
Outline: (§1)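 GST fusions of human transcription factors were expressed in yeast and captured with glutathione beads. Once given DNA barcodes and pooled alongside a tag-only sample, they were incubated for 30 min at room temperature with 200 nmole of a random double-stranded 16-mer DNA library in Tris/NaCl/DTT/glycerol buffer, then washed, crosslinked (0.1% formaldehyde), proximity-ligated, PCR-amplified and sequenced on an Illumina NextSeq500. The binding signal of each hexamer is its read frequency for a factor divided by its frequency for the tag-only sample.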

[2] = molecular target: T2, ELK1 (Homo sapiens, UniProt P19419 1-428); conditions: protein: recombinant; tags: N-terminal GST; dsDNA, one strand shown
T2 sequence: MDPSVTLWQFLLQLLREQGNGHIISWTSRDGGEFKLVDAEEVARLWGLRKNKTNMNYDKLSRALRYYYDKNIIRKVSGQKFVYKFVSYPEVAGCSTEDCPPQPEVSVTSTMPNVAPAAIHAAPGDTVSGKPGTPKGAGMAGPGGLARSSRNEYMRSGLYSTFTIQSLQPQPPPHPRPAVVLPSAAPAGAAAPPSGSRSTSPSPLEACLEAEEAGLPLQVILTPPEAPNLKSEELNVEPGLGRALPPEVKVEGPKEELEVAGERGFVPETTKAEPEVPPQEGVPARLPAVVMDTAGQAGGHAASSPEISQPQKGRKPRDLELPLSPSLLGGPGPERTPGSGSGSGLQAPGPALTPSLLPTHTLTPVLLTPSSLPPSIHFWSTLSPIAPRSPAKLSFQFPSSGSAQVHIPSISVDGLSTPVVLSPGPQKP
Outline: as §1

[3] = molecular target: T3, GABPA (Homo sapiens, UniProt Q06546 1-454); conditions: protein: recombinant; tags: N-terminal GST; dsDNA, one strand shown
T3 sequence: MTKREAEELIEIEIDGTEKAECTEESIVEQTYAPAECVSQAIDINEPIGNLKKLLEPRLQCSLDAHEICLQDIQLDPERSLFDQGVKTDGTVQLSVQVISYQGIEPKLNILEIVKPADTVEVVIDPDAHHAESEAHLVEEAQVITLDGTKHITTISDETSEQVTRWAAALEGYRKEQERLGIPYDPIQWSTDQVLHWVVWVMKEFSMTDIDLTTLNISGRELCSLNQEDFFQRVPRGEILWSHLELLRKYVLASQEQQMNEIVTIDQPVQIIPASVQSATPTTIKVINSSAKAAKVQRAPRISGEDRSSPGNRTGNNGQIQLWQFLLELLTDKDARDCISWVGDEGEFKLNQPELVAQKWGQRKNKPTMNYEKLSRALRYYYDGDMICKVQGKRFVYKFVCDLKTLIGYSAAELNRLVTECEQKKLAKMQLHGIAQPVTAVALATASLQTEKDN
Outline: as §1

[4] = molecular target: T4, ERG (Homo sapiens, UniProt P11308 1-479); conditions: protein: recombinant; tags: N-terminal GST; dsDNA, one strand shown
T4 sequence: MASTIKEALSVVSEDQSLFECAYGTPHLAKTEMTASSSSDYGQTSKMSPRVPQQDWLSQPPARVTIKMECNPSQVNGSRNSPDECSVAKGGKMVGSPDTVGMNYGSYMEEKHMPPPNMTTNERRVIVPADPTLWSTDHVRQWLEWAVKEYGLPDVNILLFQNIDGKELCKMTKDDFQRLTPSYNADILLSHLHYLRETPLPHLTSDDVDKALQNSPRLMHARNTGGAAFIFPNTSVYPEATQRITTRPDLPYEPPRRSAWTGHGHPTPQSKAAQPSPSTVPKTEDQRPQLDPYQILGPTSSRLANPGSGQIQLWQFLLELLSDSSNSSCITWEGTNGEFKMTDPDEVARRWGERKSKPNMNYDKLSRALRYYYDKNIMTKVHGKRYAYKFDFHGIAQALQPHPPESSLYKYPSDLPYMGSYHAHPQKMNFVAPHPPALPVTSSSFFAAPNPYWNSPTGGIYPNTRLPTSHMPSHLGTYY
Outline: as §1

[5] = molecular target: ELF1 (Homo sapiens, UniProt P32519 1-619); conditions: protein: recombinant; tags: N-terminal GST; dsDNA, one strand shown
Outline: as §1

[6] = molecular target: T5, EHF (Homo sapiens, UniProt Q9NZC4 1-300); conditions: protein: recombinant; tags: N-terminal GST; dsDNA, one strand shown
T5 sequence: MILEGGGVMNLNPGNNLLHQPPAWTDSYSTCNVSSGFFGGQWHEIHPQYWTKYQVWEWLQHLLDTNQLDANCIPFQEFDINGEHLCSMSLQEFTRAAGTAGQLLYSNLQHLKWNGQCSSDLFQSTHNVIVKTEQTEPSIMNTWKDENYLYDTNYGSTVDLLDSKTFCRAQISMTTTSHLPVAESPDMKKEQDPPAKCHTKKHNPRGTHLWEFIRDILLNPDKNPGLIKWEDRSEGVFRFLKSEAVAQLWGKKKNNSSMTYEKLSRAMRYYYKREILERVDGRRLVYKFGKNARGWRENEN
Outline: as §1

[7] = molecular target: SPI1 (Homo sapiens, UniProt P17947 1-270); conditions: protein: recombinant; tags: N-terminal GST; dsDNA, one strand shown
Outline: as §1

[8] = molecular target: SPIB (Homo sapiens, UniProt Q01892 1-262); conditions: protein: recombinant; tags: N-terminal GST; dsDNA, one strand shown
Outline: as §1

[9] = molecular target: T6, ELK3 (Homo sapiens, UniProt P41970 1-407); conditions: protein: recombinant; tags: N-terminal GST; dsDNA, one strand shown
T6 sequence: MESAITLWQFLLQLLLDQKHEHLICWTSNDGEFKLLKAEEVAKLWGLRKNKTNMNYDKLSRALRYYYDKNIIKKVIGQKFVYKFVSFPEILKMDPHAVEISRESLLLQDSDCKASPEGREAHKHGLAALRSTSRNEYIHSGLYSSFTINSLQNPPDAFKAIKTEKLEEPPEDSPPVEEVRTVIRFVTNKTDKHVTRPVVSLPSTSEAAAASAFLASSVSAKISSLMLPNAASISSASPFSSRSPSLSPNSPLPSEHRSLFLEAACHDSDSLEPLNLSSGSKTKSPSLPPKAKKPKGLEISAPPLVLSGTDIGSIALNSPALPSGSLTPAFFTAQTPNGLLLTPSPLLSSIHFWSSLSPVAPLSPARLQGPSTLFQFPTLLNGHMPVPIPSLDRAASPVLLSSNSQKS
Outline: as §1

[10] = molecular target: T7, FEV (Homo sapiens, UniProt Q99581 1-238); conditions: protein: recombinant; tags: N-terminal GST; dsDNA, one strand shown
T7 sequence: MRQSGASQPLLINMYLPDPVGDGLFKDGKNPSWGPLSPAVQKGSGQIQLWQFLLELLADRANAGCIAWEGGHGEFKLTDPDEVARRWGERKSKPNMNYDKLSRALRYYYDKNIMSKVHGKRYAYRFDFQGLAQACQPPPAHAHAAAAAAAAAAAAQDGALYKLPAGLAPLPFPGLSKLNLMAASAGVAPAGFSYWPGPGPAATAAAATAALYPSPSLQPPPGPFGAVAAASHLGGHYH
Outline: as §1

[11] = molecular target: ETV5 (Homo sapiens, UniProt P41161 1-510); conditions: protein: recombinant; tags: N-terminal GST; dsDNA, one strand shown
Outline: as §1

[12] = molecular target: HSF1 (Homo sapiens, UniProt Q00613 1-529); conditions: protein: recombinant; tags: N-terminal GST; chain copies: 3; dsDNA, one strand shown
Outline: as §1

[13] = molecular target: T8, SPIC (Homo sapiens, UniProt Q8N5J4 1-248); conditions: protein: recombinant; tags: N-terminal GST; dsDNA, one strand shown
T8 sequence: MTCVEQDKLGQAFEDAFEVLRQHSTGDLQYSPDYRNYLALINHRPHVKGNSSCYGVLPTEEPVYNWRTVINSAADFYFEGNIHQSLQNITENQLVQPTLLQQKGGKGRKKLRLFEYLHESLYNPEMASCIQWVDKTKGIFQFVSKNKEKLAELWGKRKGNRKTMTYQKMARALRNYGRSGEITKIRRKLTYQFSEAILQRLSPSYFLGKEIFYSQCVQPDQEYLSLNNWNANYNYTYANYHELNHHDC
Outline: as §1

[14] = molecular target: ELF4 (Homo sapiens, UniProt Q99607 1-663); conditions: protein: recombinant; tags: N-terminal GST; dsDNA, one strand shown
Outline: as §1

[15] = molecular target: T9, ELK4 (Homo sapiens, UniProt P28324-2 1-405); conditions: protein: recombinant; tags: N-terminal GST; dsDNA, one strand shown
T9 sequence: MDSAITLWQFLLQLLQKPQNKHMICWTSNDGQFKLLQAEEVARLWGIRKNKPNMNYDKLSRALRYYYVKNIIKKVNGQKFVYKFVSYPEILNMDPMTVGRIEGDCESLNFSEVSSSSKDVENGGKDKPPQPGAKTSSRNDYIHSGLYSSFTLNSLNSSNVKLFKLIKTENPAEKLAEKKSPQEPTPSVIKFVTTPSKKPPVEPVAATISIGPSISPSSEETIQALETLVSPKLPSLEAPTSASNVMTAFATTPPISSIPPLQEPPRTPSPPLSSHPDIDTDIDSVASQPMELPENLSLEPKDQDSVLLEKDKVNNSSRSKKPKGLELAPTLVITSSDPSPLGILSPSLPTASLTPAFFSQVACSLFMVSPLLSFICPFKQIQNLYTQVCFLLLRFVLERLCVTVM
Outline: as §1

[16] = molecular target: T10, ETV2 (Homo sapiens, UniProt O00321 1-342); conditions: protein: recombinant; tags: N-terminal GST; dsDNA, one strand shown
T10 sequence: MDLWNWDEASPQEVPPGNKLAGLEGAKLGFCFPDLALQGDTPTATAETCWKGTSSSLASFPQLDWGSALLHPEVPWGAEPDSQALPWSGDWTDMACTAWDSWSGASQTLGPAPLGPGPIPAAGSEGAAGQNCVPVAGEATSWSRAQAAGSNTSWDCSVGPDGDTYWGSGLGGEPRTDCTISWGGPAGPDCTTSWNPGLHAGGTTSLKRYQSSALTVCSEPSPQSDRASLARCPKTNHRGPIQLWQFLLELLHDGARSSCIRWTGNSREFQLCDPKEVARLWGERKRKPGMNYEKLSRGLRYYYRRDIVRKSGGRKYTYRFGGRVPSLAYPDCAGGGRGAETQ
Outline: as §1

[17] = molecular target: T11, ELF3 (Homo sapiens, UniProt P78545 1-371); conditions: protein: recombinant; tags: N-terminal GST; dsDNA, one strand shown
T11 sequence: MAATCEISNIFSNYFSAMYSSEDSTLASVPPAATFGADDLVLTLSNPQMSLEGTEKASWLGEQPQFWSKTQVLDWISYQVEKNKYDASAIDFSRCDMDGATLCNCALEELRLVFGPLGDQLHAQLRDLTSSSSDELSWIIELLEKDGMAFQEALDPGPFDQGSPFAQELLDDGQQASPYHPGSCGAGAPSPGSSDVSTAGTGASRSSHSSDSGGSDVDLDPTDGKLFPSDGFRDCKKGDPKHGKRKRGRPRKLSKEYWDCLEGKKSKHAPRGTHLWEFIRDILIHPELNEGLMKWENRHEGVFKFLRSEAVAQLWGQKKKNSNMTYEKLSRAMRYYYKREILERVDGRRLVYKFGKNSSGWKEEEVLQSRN
Outline: as §1

[18] = molecular target: CRX (Homo sapiens, UniProt O43186 1-299); conditions: protein: recombinant; tags: N-terminal GST; dsDNA, one strand shown
Outline: as §1

[19] = molecular target: ETV1 (Homo sapiens, UniProt P50549 1-477); conditions: protein: recombinant; tags: N-terminal GST; dsDNA, one strand shown
Outline: as §1

ELF4, sequence (Q99607 whole entry): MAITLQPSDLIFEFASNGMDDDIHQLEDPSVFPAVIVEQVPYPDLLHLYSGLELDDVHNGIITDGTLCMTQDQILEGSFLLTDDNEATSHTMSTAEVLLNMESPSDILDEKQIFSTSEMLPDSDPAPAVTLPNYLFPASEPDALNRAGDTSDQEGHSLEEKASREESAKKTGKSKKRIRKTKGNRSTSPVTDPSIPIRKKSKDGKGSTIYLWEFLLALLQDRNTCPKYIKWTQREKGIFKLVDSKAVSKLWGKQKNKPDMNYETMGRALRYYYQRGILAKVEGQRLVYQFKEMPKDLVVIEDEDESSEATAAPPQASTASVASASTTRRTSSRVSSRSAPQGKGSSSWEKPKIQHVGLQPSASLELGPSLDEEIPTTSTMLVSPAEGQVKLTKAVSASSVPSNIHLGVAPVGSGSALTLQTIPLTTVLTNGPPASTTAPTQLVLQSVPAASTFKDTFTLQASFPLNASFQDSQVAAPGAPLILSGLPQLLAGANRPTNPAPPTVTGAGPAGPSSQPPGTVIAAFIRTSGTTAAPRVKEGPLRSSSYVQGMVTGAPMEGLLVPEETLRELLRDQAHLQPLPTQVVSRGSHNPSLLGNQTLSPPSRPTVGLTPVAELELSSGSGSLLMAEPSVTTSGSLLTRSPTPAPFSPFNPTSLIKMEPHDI
ELF1, sequence (P32519 whole entry): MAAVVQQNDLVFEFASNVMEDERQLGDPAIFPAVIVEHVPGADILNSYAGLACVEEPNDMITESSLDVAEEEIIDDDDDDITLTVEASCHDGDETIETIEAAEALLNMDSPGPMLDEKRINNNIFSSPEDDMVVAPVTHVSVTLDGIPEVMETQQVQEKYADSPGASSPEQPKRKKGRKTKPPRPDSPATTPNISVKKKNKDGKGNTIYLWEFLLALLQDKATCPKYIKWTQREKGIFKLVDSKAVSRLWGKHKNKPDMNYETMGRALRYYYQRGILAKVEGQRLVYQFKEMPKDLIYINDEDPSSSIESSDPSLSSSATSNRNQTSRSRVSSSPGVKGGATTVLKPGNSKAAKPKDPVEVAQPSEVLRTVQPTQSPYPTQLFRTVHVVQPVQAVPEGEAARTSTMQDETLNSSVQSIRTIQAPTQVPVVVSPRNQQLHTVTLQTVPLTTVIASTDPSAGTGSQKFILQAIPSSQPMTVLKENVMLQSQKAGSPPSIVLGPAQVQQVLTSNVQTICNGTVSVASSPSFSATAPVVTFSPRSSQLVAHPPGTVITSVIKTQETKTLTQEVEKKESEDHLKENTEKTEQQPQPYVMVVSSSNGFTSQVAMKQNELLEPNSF
ETV1, sequence (P50549 whole entry): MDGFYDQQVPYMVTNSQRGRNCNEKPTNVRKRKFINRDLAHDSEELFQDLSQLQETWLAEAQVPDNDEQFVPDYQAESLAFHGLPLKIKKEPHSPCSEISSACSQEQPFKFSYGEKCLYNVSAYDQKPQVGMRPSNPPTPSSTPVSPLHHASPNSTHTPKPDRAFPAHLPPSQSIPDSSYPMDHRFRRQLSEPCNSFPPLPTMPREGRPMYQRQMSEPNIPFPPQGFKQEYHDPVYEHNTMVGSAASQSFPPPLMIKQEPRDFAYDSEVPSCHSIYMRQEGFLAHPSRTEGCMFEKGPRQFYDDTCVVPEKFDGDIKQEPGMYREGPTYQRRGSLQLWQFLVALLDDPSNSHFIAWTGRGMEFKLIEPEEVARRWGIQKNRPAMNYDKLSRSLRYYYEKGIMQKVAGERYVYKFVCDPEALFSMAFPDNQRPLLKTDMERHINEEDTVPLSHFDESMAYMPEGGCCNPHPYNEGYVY
HSF1, sequence (Q00613 whole entry): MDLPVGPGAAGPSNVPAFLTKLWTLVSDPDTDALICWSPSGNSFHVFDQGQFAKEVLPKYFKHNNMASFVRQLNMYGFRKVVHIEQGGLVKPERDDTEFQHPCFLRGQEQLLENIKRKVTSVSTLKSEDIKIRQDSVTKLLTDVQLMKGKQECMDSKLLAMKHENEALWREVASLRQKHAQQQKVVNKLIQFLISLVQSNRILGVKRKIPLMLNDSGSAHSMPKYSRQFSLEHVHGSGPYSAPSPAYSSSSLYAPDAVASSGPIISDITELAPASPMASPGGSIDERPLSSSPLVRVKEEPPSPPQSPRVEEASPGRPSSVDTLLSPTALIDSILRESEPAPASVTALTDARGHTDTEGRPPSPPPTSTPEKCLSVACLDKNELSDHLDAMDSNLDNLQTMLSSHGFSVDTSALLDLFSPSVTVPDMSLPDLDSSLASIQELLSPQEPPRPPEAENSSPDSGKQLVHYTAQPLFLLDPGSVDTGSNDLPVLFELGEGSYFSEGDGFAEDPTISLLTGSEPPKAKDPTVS
SPIB, sequence (Q01892 whole entry): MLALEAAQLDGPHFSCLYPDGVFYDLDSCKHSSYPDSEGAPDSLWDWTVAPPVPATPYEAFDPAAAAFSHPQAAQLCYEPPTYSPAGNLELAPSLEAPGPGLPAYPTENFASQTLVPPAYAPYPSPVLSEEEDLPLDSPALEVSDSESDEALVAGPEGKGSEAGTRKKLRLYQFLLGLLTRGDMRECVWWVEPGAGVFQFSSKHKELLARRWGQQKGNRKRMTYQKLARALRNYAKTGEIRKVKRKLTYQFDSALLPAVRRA
ETV5, sequence (P41161 whole entry): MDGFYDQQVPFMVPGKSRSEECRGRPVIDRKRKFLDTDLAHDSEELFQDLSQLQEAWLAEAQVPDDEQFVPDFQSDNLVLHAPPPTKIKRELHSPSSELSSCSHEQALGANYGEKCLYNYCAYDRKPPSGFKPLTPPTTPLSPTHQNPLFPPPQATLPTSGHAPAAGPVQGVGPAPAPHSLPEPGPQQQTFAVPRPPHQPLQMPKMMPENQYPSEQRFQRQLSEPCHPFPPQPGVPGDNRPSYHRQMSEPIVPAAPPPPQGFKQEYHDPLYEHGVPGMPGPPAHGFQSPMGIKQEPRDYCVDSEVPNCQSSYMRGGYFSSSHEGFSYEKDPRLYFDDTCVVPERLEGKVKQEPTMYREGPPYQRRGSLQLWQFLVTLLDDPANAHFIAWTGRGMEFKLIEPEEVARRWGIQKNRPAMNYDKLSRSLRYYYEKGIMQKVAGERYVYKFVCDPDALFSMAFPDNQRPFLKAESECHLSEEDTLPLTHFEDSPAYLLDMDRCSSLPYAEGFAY
CRX, sequence (O43186 whole entry): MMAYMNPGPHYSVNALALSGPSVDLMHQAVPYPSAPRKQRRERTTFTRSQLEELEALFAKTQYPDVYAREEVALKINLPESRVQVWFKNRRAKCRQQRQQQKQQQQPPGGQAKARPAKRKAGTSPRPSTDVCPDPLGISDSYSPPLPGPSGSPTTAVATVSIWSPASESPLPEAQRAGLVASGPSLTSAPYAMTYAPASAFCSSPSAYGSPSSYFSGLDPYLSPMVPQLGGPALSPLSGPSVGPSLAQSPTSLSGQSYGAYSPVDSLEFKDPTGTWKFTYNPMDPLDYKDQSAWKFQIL

CCTCTC
binding signal [1]: 1.51 fold enrichment (6-mer frequency, TF over GST control)
binding signal [2]: 1.39 fold enrichment (6-mer frequency, TF over GST control)
binding signal [3]: 1.37 fold enrichment (6-mer frequency, TF over GST control)
binding signal [4]: 1.37 fold enrichment (6-mer frequency, TF over GST control)
binding signal [5]: 1.43 fold enrichment (6-mer frequency, TF over GST control)
binding signal [6]: 1.34 fold enrichment (6-mer frequency, TF over GST control)
binding signal [7]: 1.39 fold enrichment (6-mer frequency, TF over GST control)
binding signal [8]: 1.44 fold enrichment (6-mer frequency, TF over GST control)
binding signal [9]: 1.44 fold enrichment (6-mer frequency, TF over GST control)
binding signal [10]: 1.36 fold enrichment (6-mer frequency, TF over GST control)
binding signal [11]: 1.34 fold enrichment (6-mer frequency, TF over GST control)
binding signal [12]: 1.23 fold enrichment (6-mer frequency, TF over GST control)
binding signal [13]: 1.46 fold enrichment (6-mer frequency, TF over GST control)
binding signal [14]: 1.48 fold enrichment (6-mer frequency, TF over GST control)
binding signal [15]: 1.36 fold enrichment (6-mer frequency, TF over GST control)
binding signal [16]: 1.44 fold enrichment (6-mer frequency, TF over GST control)
binding signal [17]: 1.5 fold enrichment (6-mer frequency, TF over GST control)
binding signal [18]: 1.16 fold enrichment (6-mer frequency, TF over GST control)
binding signal [19]: 1.42 fold enrichment (6-mer frequency, TF over GST control)
